Source: PubChem (National Center for Advancing Translational Sciences (NCATS))
AMA1 RON2 block: qHTS for Inhibitors of AMA1-RON; Towards Development of Antimalarial Drug Lead: Primary Screen. Plasmodium falciparum AMA1 (3D7) - RON2 peptide interaction. AlphaScreen AMA1-biotinylated RON2 peptide binding. Potency, µM (doses to about 58.2 µM), inactives show top-dose activity change, negative = inhibition, actives largely listed as inhibitors. 360,000 compounds, 0.2% hits;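 further: 0% = vehicle wells and -100% = peptide control; nearly all actives have a fitted effect of over 45% in size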
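AMA1 (3D7) with his tag at 25 nM final met compounds first, then biotinylated RON2 peptide at 25 nM; detection used donor plus acceptor beads, 10 µg/mL apiece, read by AlphaScreen after 30 min at room temperature.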
RE007 growth inh: qHTS Assay for Inhibitors of the HIV-1 protein Vpr; AID 651644, 2012; 360,000 compounds, 0.21% hits; S. pombe RE007 Vpr strain, BacTiter-Glo ATP luminescence, 24 h; Potency, µM (series often up to 92.2 µM), without a hit: at the highest dose activity change, negative = less growth, usual class: inhibitors; active means well fitted falling curve with a large enough effect; inconclusive means small, poorly fitted or top-dose-only effect; inactive means no such curve, though single readings can be large or run the other way; further: nearly all actives have a fitted effect of over 50% in size
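Fission yeast strain RE007, carrying one chromosomally integrated HIV-1 vpr copy, was seeded at OD 0.01 in PMG+AL medium with 23 nL pinned compound. After 24 h at 30 °C and 99% humidity, viability was read by BacTiter-Glo luminescence.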
AmpC inh detg: qHTS Inhibitors of AmpC Beta-Lactamase (assay with detergent) | P00811 | AmpC hydrolysis of nitrocefin, absorbance 480 nm, 0.01% Triton | Potency, µM (doses to about 114 µM), for the others: at the highest dose activity change, negative = inhibition, usual class: inhibitors | 370,000 compounds, 0.041% hits;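 further: 0% = no-compound wells and -100% = no-enzyme wells; nearly all actives have a fitted effect of over 25% in size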
Target sequence (P00811 whole entry, looked up): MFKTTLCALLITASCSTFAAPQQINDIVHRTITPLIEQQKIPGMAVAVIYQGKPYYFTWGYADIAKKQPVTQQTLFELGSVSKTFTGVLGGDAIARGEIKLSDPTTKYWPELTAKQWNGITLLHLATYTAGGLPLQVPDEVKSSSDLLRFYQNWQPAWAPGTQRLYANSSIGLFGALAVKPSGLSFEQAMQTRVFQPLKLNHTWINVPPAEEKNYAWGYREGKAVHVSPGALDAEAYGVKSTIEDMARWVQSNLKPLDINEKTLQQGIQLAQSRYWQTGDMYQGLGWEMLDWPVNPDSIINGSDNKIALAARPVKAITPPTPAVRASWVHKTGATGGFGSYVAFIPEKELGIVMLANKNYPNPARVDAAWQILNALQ
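20 mM phosphate pH 7.0 + 0.01% (detergent screen) or 0.0001% Triton X-100; 5.3 nM AmpC reagent; cpd preinc 15 min RT; nitrocefin (800 uM stock) to start; A480 q20 s × 4 min; Activity was normalised to no-enzyme and no-compound control wells.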
AmpC no deterg: qHTS Inhibitors of AmpC Beta-Lactamase (assay without detergent); AmpC nitrocefin hydrolysis, absorbance 480 nm, 0.0001% Triton; Potency, µM (highest dose often 57.1 µM), for the others: at the top dose activity change, negative = inhibition, actives largely listed as inhibitors; 330,000 compounds, 0.52% hits; AID 485341, 2010;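 further: plate controls were no compound for no effect and no enzyme for full effect; nearly all actives have a fitted effect of over 20% in size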
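20 mM phosphate pH 7.0 + 0.01% (detergent screen) or 0.0001% Triton X-100; 5.3 nM AmpC reagent; cpd preinc 15 min RT; nitrocefin (800 uM stock) to start; A480 q20 s × 4 min; Activity was normalised to no-enzyme and no-compound control wells.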
Sm TGR inh: qHTS Assay for the Inhibitors of Schistosoma Mansoni Peroxiredoxins | purified TGR, DTNB reduction, TNB absorbance 405 nm | Potency, µM (top dose mostly 114 µM), without a hit: top-dose activity change, negative = inhibition, usual class: inhibitors | Schistosoma mansoni thioredoxin glutathione reductase (TGR), Q962Y6 | 360,000 compounds, 3% hits | AID 485364, 2010; further: nearly all actives have a fitted effect of over 60% in size
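First, TGR (20 nM dispensed) and NADPH were mixed with compound. Second, a 15 min room-temperature incubation followed. Third, further NADPH and then DTNB were added to start the reaction. Finally, TNB absorbance was monitored kinetically.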
* marks the source's active call; other numbers are inactive results; ? = inconclusive; . = no result given; [ ] = dose if it differs, or a comment. Sampled rows, rich in hits. Any-hit rate of the full collection: about 3.2%. Unless noted, the call rests on the fitted dose curve; in most records, active means well fitted curve in the direction sought with a large enough effect; inconclusive means small, poorly fitted or top-dose-only effect, or another doubt; inactive means no such curve, though single readings can be large; an effect the other way counts as inactive or inconclusive. Unless noted, on the % scale 0 is the no-effect control and ±100 the full control effect; potency means the concentration at half of the fitted maximal effect.

SMILES	AMA1 RON2 block	RE007 growth inh	AmpC inh detg	AmpC no deterg	Sm TGR inh
O=C(/C(=N/N=C/c1ccc(O)c(O)c1O)c1ccccc1)c1ccccc1	15.1%	-7.6%	19.2%	20µM*	0.3%
C(#Cc1ccccc1)C[N+]1(CC#Cc2ccccc2)CCCC1	3.1%	-0.9%	-4.1%	7.5%	-18.6%
COc1cc2c(cc1OC)C(c1ccc(-c3ccc(Cl)c(Cl)c3)o1)=NCC2	-26.9%	31.6µM*	3.0%	75.5%	?
CN(CC1CCOCC1)C(=O)CC1C(=O)NCCN1Cc1ccccc1F (stereo not given)	31.4%	-22.3%	-6.7%	18.4%	?
COc1ccc(CCNC2=C(Cl)C(=O)N(CCc3ccccc3)C2=O)cc1OC	7.9%	-15.3%	-5.1%	44.9%	-13.1%
Cc1ccc2oc(=O)c3cnn(CC(=O)N4CCN(c5cc(Cl)ccc5C)CC4)c3c2c1	.	.	10.0%	.	-2.2%
Cc1ccc(-c2nnn(CC(=O)N(Cc3ccccc3F)C(C(=O)NC3CCCC3)c3ccncc3)n2)o1 (stereo not given)	-9.7%	-3.6%	0.2%	72.1%	39.8µM*
COc1ccc(S(=O)(=O)Nc2cccc(-c3ccc(N4CCCCCC4)nn3)c2)cc1	.	.	-5.6%	.	34.3%
Cc1cccc(N2CCN(C(=O)c3ccc4c(c3)OCCO4)CC2C)c1 (stereo not given)	2.9%	-8.9%	-5.7%	41.8%	1.0%
O=C(CC1C(=O)N(c2ccc(F)cc2)C(=O)N1Cc1ccc2c(c1)OCO2)Nc1ccc(F)cc1 (stereo not given)	.	.	7.2%	.	-2.0%
O=C(Nc1ccc(F)cc1F)c1cc(-c2ccco2)nc2ccccc12	-11.0%	-16.2%	-1.7%	-5.0%	11.2µM*
Cc1ccc(C)c(OCCn2cc(C(=O)c3ccco3)c3ccccc32)c1	.	.	23.2%	.	2.9%
O=C1CC(N2CCN(c3ccccn3)CC2)C(=O)N1CC(c1ccccc1)c1ccccc1 (stereo not given)	-27.8%	44.4%	?	166.5%	7.08µM*
Nc1c(Cl)cc(C2=NCCn3c2c2ccc([N+](=O)[O-])cc2[n+]3[O-])cc1Cl	26.0%	-10.1%	-4.6%	-5.3%	39.8µM*
CCN(CC)C1CC(=O)N(c2ccc(Br)cc2)C1=O (stereo not given)	1.4%	2µM*	-0.2%	-35.5%	7.08µM*
COc1ccc(CCNC(=O)CN2C(=O)COc3ccc(C)cc32)cc1OC	.	.	10.4%	.	0.0%
CCn1c(SCC(=O)c2ccccc2)nc2sc3c(c2c1=O)CCN(C)C3	-10.7%	-8.7%	-9.0%	98.0%	17.8µM*
Cc1ccc2oc(-c3cccc(NC(=O)c4ccc(N5CCC(C)CC5)c([N+](=O)[O-])c4)c3)nc2c1	.	.	0.6%	.	-4.2%
CCCOc1cccc(C(=O)NC(=S)Nc2ccccc2)c1	46.1%	-9.1%	-0.3%	-46.9%	?
Cc1cnc(C(=O)Nc2ccccc2-n2cccc2)cn1	29.6%	-25.2%	15.4%	-8.9%	50.1µM*
CC(=O)C(C(C)=O)c1c(Cl)c(O)c(O)c2c(C(=O)c3ccccc3)coc12	63.7%	6.6%	-14.7%	-34.2%	2.51µM*
Cc1cc(C)c2[nH]c(=O)c(CN(Cc3ccco3)C(=O)C3CCCO3)cc2c1 (stereo not given)	-6.0%	-2.2%	-11.7%	-4.3%	25.1µM*
CN1C(=O)C(=Cc2ccc(N3CCCCCC3)o2)C(=O)N(C)C1=S	-7.7%	-14.4%	-13.9%	-26.3%	35.5µM*
COc1ccc(CCn2c(=O)c3cccnc3n(CC(=O)Nc3c(C)cccc3C)c2=O)cc1OC	.	.	21.6%	.	3.3%
S=c1[nH]nc(-c2cc(-c3ccccc3)n[nH]2)n1/N=C/C=C/c1ccco1	77.5%	-0.3%	3.8%	-59.3%	11.2µM*
COc1ccc(N2C(=O)CC(Sc3nnc(-c4ccccc4)o3)C2=O)cc1 (stereo not given)	-3.0%	-14.3%[3.69 µM]	-9.3%	-9.6%	3.55µM*
COc1cccc(-c2cn3c(n2)sc2cc(C(=O)NCCCc4ccccc4)ccc23)c1	.	.	18.5%	.	1.2%
CCc1c(C)nc(SCC(=O)NNC(=O)Cc2ccc(OC)cc2)[nH]c1=O	71.2%	0.6%	5.4%	-0.2%	-2.0%
